From PubChem BioAssay AID504834 (National Center for Advancing Translational Sciences (NCATS), 2011) come the findings set out here.

The structures appear in SMILES notation. Screen size: about 320,000 compounds; about 22,000 (6.9%) were called active. Another 27% or so got no clear call; they are omitted. The entries come from a sample that favours actives as a whole. Where a call stands in place of a potency, no number is given. A number with no mark means an inactive call. The call rests on the fitted dose curve; in most records, active means well fitted inhibition curve with a large enough effect; inconclusive means small, poorly fitted or top-dose-only effect, or another doubt; inactive means no such curve, though single readings can be large or run the other way.
Potency means the concentration at half of the fitted maximal effect.

The test in a line: Primary qHTS for delayed death inhibitors of the malarial parasite plastid, 96 hour incubation. The following applies: P. falciparum luciferase reporter growth; series mostly up to 28.7 µM. An excerpt: The goal of this screen is to discover new antimalarial compounds that act by inhibiting the development of the apicoplast in the malarial parasite Plasmodium falciparum. The biochemical processes that make this organelle essential for erythrocytic stage parasites are not well understood. However, antibiotics such as azithromycin and tetracycline, which target the apicoplast translational machinery, have a potent antimalarial effect.
We have developed a cell-based assay that measures parasite growth based on the expression of an integrated copy of a firefly luciferase reporter. To detect small molecules that cause this "delayed death" phenotype, erythrocytes infected with the luciferase-expressing parasites were incubated with compounds for either one or two generations, corresponding to 48 and 96 hours, respectively. Compounds that inhibit parasite growth in the second generation, but not the first, should be enriched in antimalarials that target the apicoplast. Growth inhibition is detected by a decrease in luciferase activity.
Assay Provider: David Fidock and Eric Ekland, Columbia University
Keywords: NIH Roadmap, MLPCN, MLI, MLSMR, qHTS, NCGC, qHTS, malaria, luciferase, viability
Four microliters of infected erythrocytes (2% hematocrit, 0.05% parasitemia final concentration) in culture medium were dispensed and the plates incubated for 96 hours at 37 C in 5% CO2. Two microliters of luciferase detection reagent was added and luminescence was detected by a ViewLux (PerkinElmer) reader.
Take `Cc1c([N+](=O)[O-])c(N)nn1C`: the Potency result was “inactive”. On the same count and under the same terms, then `CC/C=C/C(=O)N1CC2(CC(c3cccc(NC(=O)CC)c3)=NO2)C[C@H]1C(N)=O` (stereo not given in full), with “inactive”; and `N#Cc1ccc(-c2nc3cc(C#N)c(C#N)cc3nc2-c2ccccc2)cc1C#N`, with 5.22 µM (active); and `O=c1[nH]c(NCCO)nnc1Cc1ccc(Cl)cc1`, with “inactive”. With `CCn1c(SCC(=O)Nc2ccc3c(c2)OCCO3)nc2c(c1=O)SC(C)C2` (stereo not given), the Potency entry is “inactive”.

For `COCCn1c(CN2CCC(Cc3ccccc3)CC2)nc2c1c(=O)n(C)c(=O)n2C`, the Potency was 5.22 µM (active). With `COc1cccc(C(=O)n2ccc(-c3cccs3)n2)c1`, the Potency entry was “inactive”. Consider `Cc1ccc2nc(SCC(=O)Nc3cccc4ccccc34)nc(=O)n2c1`, for which the Potency result was “inactive”. The same measure, in the same setting: then `Cc1c(NC(=O)c2c([N+](=O)[O-])cnn2C)c(=O)n(-c2ccccc2)n1C`, with “inactive”. Still for that read-out and setting: then `O=C(CNS(=O)(=O)c1ccc2ccccc2c1)Nc1ccc(F)c(F)c1F`, with “inactive”; and `CCOC(=O)c1cc(NC(=O)SCC(=O)O)c(C)nc1C`, with 7.38 µM (active); and `COc1cc2ccccc2cc1C(=O)Nc1ccc(N2CCOCC2)cc1`, with “inactive”. Take `Cc1ccc(NC(=O)CSc2nn3c(=O)c(C)nnc3s2)cc1Cl`: the Potency is 9.28 µM (active). Still for that read-out and setting: then `COc1ccccc1NC(=O)CSc1nnc(C)n1CC1CCCO1` (stereo not given), with “inactive”; and `CSc1ccc(S(=O)(=O)NCC(=O)OCC(=O)NC2(C#N)CCCCC2)cc1[N+](=O)[O-]`, with “inactive”; and `COc1cc(OC)cc(/C(N)=N/O)c1`, with “inactive”. Consider `COc1cc(N2C(=O)CC3(CCCC3)CC2=O)cc(OC)c1OC`, for which the Potency entry was “inactive”.

On to `CN(C(=O)CSc1nnnn1-c1ccccc1)C1CCCCC1`, for which the activity change, negative = inhibition is 1.42% [at 5.75 µM].

For the compound `Cc1cccc(N(C(=O)c2csnn2)C(C(=O)NCc2ccccc2)c2ccncc2)c1` (stereo not given), the Potency result is “inactive”.

Consider `COc1ccccc1N1CCN(S(=O)(=O)c2ccc(Cl)cc2)CC1`, for which the Potency entry is “inactive”. For the compound `COc1cc(C(=O)N[C@@H](C)C(=O)NCc2ccco2)cc(OC)c1OC`, the Potency entry was “inactive”. For the compound `Cc1ccc(-c2noc(CCC(=O)Nc3ccccc3N3CCN(C)CC3)n2)cc1`, the Potency result was “inactive”. The same measure, in the same setting: then `C=CCNC(=O)c1ccccc1SCc1c(C)noc1C`, with “inactive”. Regarding `COc1cc(OC)c(-n2c(C)cc(C=O)c2C)cc1Cl`, the Potency is 13.1 µM (active). The same measure, in the same setting: then `Cc1cccc2cc(CN(Cc3cccs3)C(=S)NCc3ccco3)c(=O)[nH]c12`, with “inactive”; and `Cc1nc2ccc(C(=O)N3CCN(c4ccccc4)CC3)cc2s1`, with “inactive”. Consider `CCC(=O)Nc1sc(C(=O)N2CCCCC2)c(C)c1C#N`, for which the Potency is 14.7 µM (active).

For `Cc1ccc2nc(C)c3c(c2c1)N(c1ccccc1)CC3`, the Potency is 6.57 µM (active).

Consider `CC(C)Oc1ccc(/C=N/NC(=O)c2nnn(-c3nonc3N)c2CN(C)C2CCCCC2)cc1`, for which the Potency entry was “inactive”. As to `Cc1cc(=O)[nH]c(SCC(=O)Nc2ccc(Br)cc2)n1`, the Potency result was “inactive”. For `Cc1cc(C(C)(C)C)n2nc(C)c(-c3ccccc3)c2n1`, the Potency entry was “inactive”. `Clc1nc(NC2CCCC2)nc(N2CCOCC2)n1`: the Potency is 11.7 µM (active). Still for that read-out and setting: then `O=C1NNC(c2ccccc2)=N/C1=C\c1ccc(Cl)cc1`, with 8.28 µM (active). For the compound `COc1ccc(NC(C(=O)Nc2cccc(C(C)=O)c2)c2ccccc2)cc1` (stereo not given), the Potency result was “inactive”. Same read-out and setting: then `Fc1ccc2c(c1)C(c1cccnc1)=NNC(c1cccs1)=N2`, with 7.38 µM (active); and `COC(=O)COc1ccc2c(c1C)O/C(=C\c1ccco1)C2=O`, with “inactive”. On the same count and under the same terms, then `Nc1nnn(CC(=O)N/N=C/c2ccccc2)n1`, with “inactive”; and `Cc1ccc(Nc2nc(N3CCOCC3)nc(N3CCOCC3)n2)cc1Cl`, with “inactive”; and `Cc1ccc(C)c(OCC(=O)NNC(=O)C2CCC2)c1`, with “inactive”.

Turning to `CN(CC(=O)NC1CCCCC1)S(=O)(=O)c1cccc2cccnc12`, the Potency entry was “inactive”. On the same count and under the same terms, then `CCCn1nnnc1NCc1ccc(CC)cc1`, with “inactive”; and `Cc1nnc(NC(=O)Nc2ccc(Cl)c(Cl)c2)s1`, with “inactive”. Still for that read-out and setting: then `CC(C)(C)c1ccc(NC(=O)COC(=O)CCc2nc3ccccc3c(=O)[nH]2)cc1`, with “inactive”; and `O=C(N[C@@H](Cc1c[nH]c2ccccc12)C(=O)O)OCC1c2ccccc2-c2ccccc21`, with “inactive”; and `Cc1cccc2cc3c(N)c(C(=O)N4CCCc5ccccc54)sc3nc12`, with 11.7 µM (active).

On to `COc1ccc(CCNC(=O)COC(=O)C2CC2C)cc1` (stereo not given), for which the Potency entry is “inactive”. For `COc1cc(C(=S)N2CCOCC2)ccc1O`, the Potency entry was “inactive”. Turning to `Cn1nccc1/C=N\NC(=O)c1ccc(Cl)cc1`, the Potency result was “inactive”. Still for that read-out and setting: then `CSc1nc(-c2ccco2)nn1C(=O)c1ccccc1Cl`, with “inactive”; and `c1ccc(-c2cc(-c3nnc4sc(-c5ccccn5)nn34)[nH]n2)cc1`, with “inactive”.

Consider `COc1ccc(C23NCCN2C(=O)c2ccccc23)cc1` (stereo not given), for which the Potency entry is “inactive”.

With `CCC1(c2ccccc2)NC(=O)N(CC(=O)Nc2ccccc2C(=O)NC2CCCC2)C1=O` (stereo not given), the Potency entry is “inactive”. For `CCOC(=O)CSc1nc2c(c(=O)n(C)c(=O)n2C)n1Cc1ccccc1F`, the Potency entry was “inactive”. The same measure, in the same setting: then `CCN(CC)CCCNC(=O)c1cc2c(=O)[nH]c3ccc(C)cc3c2s1`, with “inactive”; and `CCCCCCn1cc(C(=O)O)c(=O)c2cc(F)c(N3CCCCC3)cc21`, with “inactive”. On to `CN(C)S(=O)(=O)c1cccc(C(=O)OCC(=O)N2CCCC2=O)c1`, for which the Potency entry was “inactive”. As to `Fc1ccc2[nH]c3c(N4CCN(Cc5ccc6c(c5)OCO6)CC4)ncnc3c2c1`, the Potency is 2.62 µM (active). Take `O=C(NCc1ccccn1)C1CCN(S(=O)(=O)c2ccc(Br)cc2)CC1`: the Potency entry is “inactive”.

Take `COc1ccccc1NS(=O)(=O)c1ccc(C(=O)N2CCN(c3ccccc3O)CC2)cc1`: the Potency is 11.7 µM (active). The same measure, in the same setting: then `COc1ccc(CNC(=O)COc2cccnc2[N+](=O)[O-])cc1`, with “inactive”; and `CN1CCN(Cc2ccccc2C(F)(F)F)CC1`, with “inactive”; and `O=C(Nc1ccccc1)c1ccc2c(c1)OCCCO2`, with “inactive”.

Turning to `CC1CCN(C(=O)COC(=O)c2cc(S(=O)(=O)N3CCOCC3)ccc2Cl)CC1`, the Potency entry is “inactive”.

Consider `OCC[C@H]1C[C@H](O)[C@@H](O)[C@]2(CCc3ccccc3O2)O1`, for which the Potency entry is “inactive”.

For `O=c1c2cc(Br)ccc2nc(-c2cccc(Cl)c2)n1O`, the Potency result is “inactive”. Same read-out and setting: then `Cc1ccsc1/C=N/NC(=O)Cc1cc(=O)[nH][nH]1`, with “inactive”. Same read-out and setting: then `CN(CC(=O)NCC(c1ccccc1)N1CCCC1)S(=O)(=O)c1ccc(Cl)cc1` (stereo not given), with 8.28 µM (active); and `COc1ccc(/C=C2\SC(=S)N(CCC(=O)Nc3ccccn3)C2=O)cc1OC`, with “inactive”; and `CCOc1ccc(N(CC(=O)NCCOc2ccccc2OC)S(=O)(=O)c2ccccc2)cc1`, with “inactive”. Regarding `Cc1ccc(C)c2[nH]c(=O)c(CN(Cc3cccnc3)C(=S)NCc3ccco3)cc12`, the Potency was 3.7 µM (active). Same read-out and setting: then `COC(=O)c1c(C)oc(C)c1S(=O)(=O)NCc1ccc(Cl)cc1`, with “inactive”; and `O=C(CN1CCCCCC1)Nc1c(Cl)cc(Cl)cc1Cl`, with “inactive”. The same measure, in the same setting: then `N=c1c2c(-c3ccccc3)c(-c3ccccc3)n(Cc3ccccc3)c2ncn1CCCO`, with 4.65 µM (active); and `COc1ccc(C(CNC(=O)c2ccc(NS(=O)(=O)c3ccc(F)c(C)c3)cc2)N(C)C)cc1` (stereo not given), with “inactive”; and `O=C(Nc1cccc(NC(=O)c2ccc(Br)cc2)c1)c1ccccc1`, with “inactive”. `CC[C@]1([C@H]2O[C@@H]([C@@H]3O[C@](O)(CO)[C@@H](C)C[C@H]3C)C[C@H]2C)CC[C@@H]([C@]2(C)CC[C@@]3(C[C@@H](O)[C@@H](C)[C@@H]([C@H](C)[C@H](OC)[C@H](C)C(=O)O)O3)O2)O1`: the Potency was 0.019 µM (active). Consider `Cc1cccc(N2C(=O)C3C(c4ccccc4)OC4(C(=O)c5ccccc5C4=O)C3C2=O)c1` (stereo not given), for which the Potency entry was “inactive”. As to `CCOC(=O)C1CCN(Cc2nnc(-c3cccc(Br)c3)o2)CC1`, the Potency entry is “inactive”. Consider `COc1ccc(CCNC(=O)C2CCN(c3nn4c(=O)cc(C)nc4s3)CC2)cc1OC`, for which the Potency result was “inactive”.

With `O=C(/C=C/c1ccc(F)cc1)NC(=S)NNC(=O)c1cccnc1`, the Potency entry is “inactive”. In the case of `CN(CCNC(=O)c1cc2c(-c3ccccc3F)nn(C)c2s1)C1CCCCC1`, the Potency result is “inactive”. Same read-out and setting: then `CC(=O)Nc1ccc(SC[C@H](Cc2ccccc2)N2CC[C@@H](C)CCC2=O)cc1`, with 3.29 µM (active); and `COc1ccccc1-c1cnn2c(N3CCOCC3)cc(C)nc12`, with “inactive”; and `COc1ccc2c(C)cc3nnnn3c2c1`, with “inactive”. As to `CCN(CCn1cccn1)C(=O)CC1C(=O)NCCN1Cc1cccc(OC)c1OC` (stereo not given), the Potency result is “inactive”. The same measure, in the same setting: then `COc1ccccc1CNC(=O)C1CCN(S(=O)(=O)c2ccc3c(c2)CC(C)N3C(=O)C2CC2)CC1` (stereo not given), with “inactive”; and `O=S(=O)(Nc1n[nH]c(C(F)(F)F)n1)c1ccccc1`, with “inactive”. In the case of `CC(=O)c1cc(CN2CCC(n3nccc3NC(=O)c3ccccc3Cl)CC2)cs1`, the Potency entry is “inactive”. `COCCn1c(SCC(=O)Nc2ccccc2F)nc2c(c1=O)SCC2`: the Potency was 14.7 µM (active).

As for `Cc1cc(C)nc(SCC(=O)c2ccc(Cl)cc2)n1`, the Potency result is “inactive”. As to `COc1ccccc1/C=N/N1CCN(Cc2ccccc2Cl)CC1`, the Potency entry was “inactive”.

Consider `C/C(=N\OCC(=O)O)c1ccc(Cl)cc1`, for which the Potency entry is “inactive”.

In the case of `COc1ccc(NS(=O)(=O)c2ccc(N3CCN(CCO)CC3)c([N+](=O)[O-])c2)cc1`, the Potency result was “inactive”. Regarding `COc1cnc(-c2ccccn2)nc1Oc1ccc(C(C)(C)C)cc1`, the Potency is 0.329 µM (active). On the same count and under the same terms, then `O=C(Nc1ccccc1F)C1C2C=CC3(O2)C1C(=O)N(c1cccnc1)C3C(=O)NC1CCCCC1` (stereo not given), with 13.1 µM (active); and `COC(=O)c1ccccc1N=Nc1c(C)[nH][nH]c1=O`, with “inactive”.

Regarding `O=C(NCc1ccccc1)[C@@H]1CSC2c3ccccc3C(=O)N21` (stereo not given in full), the Potency entry was “inactive”. On to `COc1ccc(C(=O)NCC(=O)N/N=C/c2ccc([N+](=O)[O-])s2)cc1OC`, for which the Potency entry is “inactive”. On the same count and under the same terms, then `COC(=O)c1ccc(NS(=O)(=O)c2cc3c4c(c2)C(C)C(=O)N4CCC3)cc1` (stereo not given), with “inactive”; and `COc1cccc(CNC(=O)C2CCN(S(=O)(=O)c3cccc4cccnc34)CC2)c1`, with “inactive”; and `C/C=C(/C)C(=O)Nc1cccc(C2=NOC3(C2)C[C@@H](C(N)=O)N(C(=O)C2(C)CC2)C3)c1` (stereo not given in full), with “inactive”. Regarding `C=CCNC(=S)N/N=C/c1ccc(OCc2ccccc2)cc1`, the Potency entry is “inactive”. On the same count and under the same terms, then `COc1ccc(N2C(=O)C(Cc3ccccc3)NC2=S)cc1` (stereo not given), with “inactive”; and `Cc1cc(OCC(=O)N(C)c2c(N)n(Cc3ccccc3)c(=O)[nH]c2=O)c(C(C)C)cc1Cl`, with “inactive”. `COc1ccc(S(=O)(=O)NCCOc2ccccc2)cc1F`: the Potency entry was “inactive”.
